KCNQ2 pot – KCNQ2 (rat) channel potentiation; O88943; CHO-K1 KCNQ2, FluxOR thallium flux fluorescence; hits give high values; B-score at 10 µM; actives 0.54% (n = 310,000); AID 2239;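 active means fluorescence ratio B-score at least 3 SD of library B-scores, with initial fluorescence B-score within 3 of them, cut at about 5.3 in these data; same plate scores as AID 2156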;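 further: B-score of peak minus minimum over baseline fluorescence ratio after K+ and Tl+ stimulus; positive B-score means potentiation of KCNQ2 with more thallium influx and brighter signal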
Target sequence (O88943 whole entry, looked up): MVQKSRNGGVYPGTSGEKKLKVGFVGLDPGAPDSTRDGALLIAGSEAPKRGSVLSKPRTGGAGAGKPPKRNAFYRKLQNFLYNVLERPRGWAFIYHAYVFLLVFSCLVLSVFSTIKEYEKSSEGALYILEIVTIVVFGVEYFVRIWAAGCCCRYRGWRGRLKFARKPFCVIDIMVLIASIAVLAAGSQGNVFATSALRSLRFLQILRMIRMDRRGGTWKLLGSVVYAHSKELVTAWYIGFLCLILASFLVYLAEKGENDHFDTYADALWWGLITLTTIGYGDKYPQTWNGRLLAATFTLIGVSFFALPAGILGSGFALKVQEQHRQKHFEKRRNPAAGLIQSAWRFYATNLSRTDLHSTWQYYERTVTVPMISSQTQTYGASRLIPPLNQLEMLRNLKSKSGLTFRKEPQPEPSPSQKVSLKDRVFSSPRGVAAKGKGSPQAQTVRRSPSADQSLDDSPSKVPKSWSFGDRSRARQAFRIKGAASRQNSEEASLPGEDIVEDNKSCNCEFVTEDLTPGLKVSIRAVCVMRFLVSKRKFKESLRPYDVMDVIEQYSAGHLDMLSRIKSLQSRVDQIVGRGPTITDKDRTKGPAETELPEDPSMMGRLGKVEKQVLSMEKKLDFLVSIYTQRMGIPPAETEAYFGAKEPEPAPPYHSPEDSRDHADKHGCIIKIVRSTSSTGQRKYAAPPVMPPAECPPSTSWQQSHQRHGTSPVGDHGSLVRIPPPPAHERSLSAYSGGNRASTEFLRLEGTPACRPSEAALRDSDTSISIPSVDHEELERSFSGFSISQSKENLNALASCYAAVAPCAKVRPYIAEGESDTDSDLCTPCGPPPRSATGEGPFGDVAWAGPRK
KCNQ2 inh – inhibitors of rat KCNQ2 potassium channel. O88943. CHO-K1 KCNQ2, FluxOR thallium flux, 20 min; hits give low values. B-score at 10 µM. actives 1.1% (n = 310,000);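 active means fluorescence ratio B-score at most minus 3 library SDs, with starting brightness B-score within 2 library SDs, cut at about -5.5 in these data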
Kir21 confirm – confirmation of mouse Kir2.1 potassium channel inhibitors; shares compounds with KCNQ2 pot; Kir2.1-expressing cells, FluxOR thallium flux fluorescence; hits give low values; Tl flux remaining, % of negative control (hits give low values), % at 10 µM; actives 41% (n = 2,300);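 active means Primary-screen hit whose thallium flux fell at least 3 control SD below untreated wells in both duplicates, with normal baseline fluorescence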;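 further: 0% = blank wells without stimulus and 100% = stimulated no-compound controls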
HEK293 Tl flux – counter-screen for Kir2.1 inhibitors: effect in parental HEK293 cells; shares compounds with KCNQ2 pot; FluxOR thallium flux fluorescence; 0% = unstimulated blank wells; FluxOR signal as % of negative control (100 = no effect), % at 10 µM; actives 19% (n = 2,300); AID 2105;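 active means dye signal at least 3 control SD above or below untreated wells in both duplicates, raw fluorescence within 3, either direction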;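 further: percent is based on the flux ratio of peak minus minimum fluorescence over baseline F0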
Starred values were filed as active, the others as inactive. In the library only some 1.6% were active in any assay of this set; here they are far more common.

Cc1ccc(C(CCN)c2ccco2)cc1 (centres undefined) was read as KCNQ2 inh inactive.
`CCCCn1c(N)c(N(CC)C(=O)C(c2ccccc2)c2ccccc2)c(=O)[nH]c1=O` gave KCNQ2 inh inactive.
Screening Nc1oc2ccccc2c(=O)c1C=O returned KCNQ2 pot 1.2 and KCNQ2 inh inactive.
Screening CCOC(=O)c1c(CSc2ccc(CC)cc2)oc2ccc(O)c(CN(C)C)c12 returned KCNQ2 pot -5.8, KCNQ2 inh -5.8*, Kir21 confirm 16%* and HEK293 Tl flux inactive.
Cc1ccc(NS(=O)(=O)c2ccc(-c3cnc(C4CC4)o3)cc2)cc1 was read as KCNQ2 inh inactive.
For Cc1cc(C)cc(N(CCC#N)C(=O)COC(=O)c2ccc(OCc3c(C)noc3C)cc2)c1 the results were KCNQ2 inh inactive.
Screening CCN1CCN(S(=O)(=O)c2c[nH]c(C(=O)OC)c2)CC1 returned KCNQ2 inh inactive.
Cc1cc(=O)oc2c3c(cc(OCC(=O)NCC4CCC(C(=O)O)CC4)c12)OC(C)(C)CC3 (centres undefined) was read as KCNQ2 pot 0.01 and KCNQ2 inh inactive.
For CC(=O)Oc1ccc2c(=O)c(/C=N/c3cc(=O)[nH]c(=S)[nH]3)coc2c1 the results were KCNQ2 pot 0.33 and KCNQ2 inh inactive.
COc1cc2nc(Nc3ccc(F)cc3)nc(N)c2cc1OC was read as KCNQ2 pot 0.07, KCNQ2 inh inactive, Kir21 confirm 42%* and HEK293 Tl flux inactive.
`CCOc1c(Cl)cc(CNCC(C)C)cc1OC` gave KCNQ2 pot 0.97 and KCNQ2 inh inactive.
`COc1cn(-c2ccccc2)nc1C(=O)Nc1ccc(C)cc1Cl` gave KCNQ2 pot 0.65 and KCNQ2 inh inactive.
For CCN(Cc1ccccc1)C(=O)COC(=O)c1cc(Cl)nc(Cl)c1 the results were KCNQ2 inh inactive.
Screening COc1ccccc1NC(=S)NCCc1c[nH]c2ccccc12 returned KCNQ2 pot 0.21, KCNQ2 inh inactive, Kir21 confirm 72%* and HEK293 Tl flux inactive.
CCCCN(C(=O)c1ccc(Cl)c([N+](=O)[O-])c1)c1c(N)n(CCC)c(=O)[nH]c1=O was read as KCNQ2 inh inactive.
Screening CSc1ccc(C(=O)C2CCCN(C(=O)c3ccc4c(c3)no[n+]4[O-])C2)cc1 (centres undefined) returned KCNQ2 inh inactive.
For CCc1ccc(NC(=O)CCS(=O)(=O)c2ccc(Cl)cc2)cc1 the results were KCNQ2 pot 1.2 and KCNQ2 inh inactive.
For C/C=C/c1ccc(OCCNCc2ccccc2)c(OC)c1 the results were KCNQ2 inh inactive.
For COc1cccc(CNC(=O)c2cc3c(cc2Cl)N2CCCCCC2=NS3(=O)=O)c1 the results were KCNQ2 inh inactive.
`COc1ccc(CNCC(O)(c2ccccc2)c2ccc(Cl)cc2)cc1` (centres undefined) gave KCNQ2 pot -5.6, KCNQ2 inh -5.6*, Kir21 confirm 62%* and HEK293 Tl flux inactive.
`CCOC(=O)c1c(Nc2ccccc2OCCOC)n[nH]c1C` gave KCNQ2 pot 1.6 and KCNQ2 inh inactive.
O=C(Nc1nc2c(F)cc(F)cc2s1)C1CC(=O)N(Cc2ccco2)C1 (centres undefined) was read as KCNQ2 pot 0.41 and KCNQ2 inh inactive.
c1ccc(CN2CCN(CCOCCOc3cccc4ccccc34)CC2)cc1 was read as KCNQ2 inh inactive, Kir21 confirm 19%* and HEK293 Tl flux inactive.

Screening data from PubChem BioAssay.
